3 compounds from PubChem BioAssay (EPA / NIEHS) can be followed below.

Active and inactive are the calls of the source. Rule for the calls: active = hit-call score of the fitted dose curve at least 0.9, where 1 is the maximum; inactive = score below 0.9.

Holding throughout (settings): mRNA level, 48 h; actives raise or lower the signal
Read-out in experiment [1]: Bcl-2 (BID) gene, BID (gene 637)
Nature of the experiment: LTEA_HepaRG_BID: Life Technologies and Expression Analysis (LTEA) Assay for Bcl-2 (BID) gene using HepaRG (AID 2283476). The gist of the method:
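Gene expression by qRT-PCR in HepaRG cells after 48 h exposure, duplicate wells, eight half-log concentrations topping at 100 uM in 0.5% DMSO. Normalized to ACTB, GAPDH, POLR2A; bidirectional fitting relative to DMSO.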

Read-out in the next experiment: Caspase-3 (Homo sapiens) (UniProt P42574)
The experiment in a line: LTEA_HepaRG_CASP3: Life Technologies and Expression Analysis (LTEA) Assay for cysteine-aspartic acid protease (CASP3) using HepaRG (AID 2283477). The gist of the method:
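In HepaRG liver cells dosed for 48 h at up to 100 uM (eight-point, duplicate), CASP3 expression changes are scored by qRT-PCR. Activity is fitted in both directions with 0.5% DMSO as baseline.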

Read-out in experiment [2]: Cytochrome P450 (CYP24A1), CYP24A1 (gene 1591)
The experiment in a line: LTEA_HepaRG_CYP24A1: Life Technologies and Expression Analysis (LTEA) Assay for Cytochrome P450 (CYP24A1) using HepaRG (AID 2283478). The method in brief: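 Human liver HepaRG cultures receive each chemical for 48 h across an eight-point half-log series topping at 100 uM in 0.5% DMSO. Induction or suppression of CYP24A1 mRNA is scored relative to vehicle after housekeeping-gene normalization.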

Read-out in experiment [3]: Cytochrome P450 (CYP1A2), CYP1A2 (gene 1544)
The experiment in a line: LTEA_HepaRG_CYP1A2: Life Technologies and Expression Analysis (LTEA) Assay for Cytochrome P450 (CYP1A2) using HepaRG (AID 2283479). The method in brief: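 Assesses CYP1A2 mRNA in human HepaRG liver cells after 48 h chemical exposure at up to 100 uM. Values come from qRT-PCR with bidirectional curve fitting relative to DMSO.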

Read-out in experiment [4]: cysteine-aspartic acid protease (CASP8), CASP8 (gene 841)
The experiment in a line: LTEA_HepaRG_CASP8: Life Technologies and Expression Analysis (LTEA) Assay for cysteine-aspartic acid protease (CASP8) using HepaRG (AID 2283480). The method in brief:
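Differentiated HepaRG cells in serum-free induction medium, 48 h exposure, eight-point half-log series from 100 uM in 0.5% DMSO, duplicates. CASP8 mRNA by qRT-PCR, normalized to ACTB, GAPDH, POLR2A; bidirectional fit versus DMSO.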

Read-out in experiment [5]: Cytochrome P450 (CYP2B6), CYP2B6 (gene 1555)
Nature of the experiment: LTEA_HepaRG_CYP2B6: Life Technologies and Expression Analysis (LTEA) Assay for Cytochrome P450 (CYP2B6) using HepaRG (AID 2283481). The gist of the method: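 Using 48 h treatment of HepaRG cells in serum-free induction medium, concentrations spanned half-log steps from 100 uM in 0.5% DMSO vehicle. CYP2B6 mRNA induction or loss is scored by qRT-PCR against DMSO.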

Read-out in experiment [6]: Cytochrome P450 2C19 (Homo sapiens) (UniProt P33261)
Nature of the experiment: LTEA_HepaRG_CYP2C19: Life Technologies and Expression Analysis (LTEA) Assay for CYP2C19 using HepaRG (AID 2283482). The method in brief:
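Human HepaRG liver cells received test chemicals for 48 h (highest 100 uM, half-log dilutions in 0.5% DMSO). CYP2C19 mRNA induction or loss is read by multiplexed qRT-PCR and fitted in both directions versus vehicle.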

Read-out in the next experiment: CYP2C8 (gene 1558)
The experiment in a line: LTEA_HepaRG_CYP2C8: Life Technologies and Expression Analysis (LTEA) Assay for CYP2C8 using HepaRG (AID 2283483). The method in brief:
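Differentiated HepaRG cells in serum-free induction medium exposed 48 h in duplicate to 8 half-log concentrations from 100 uM in 0.5% DMSO. CYP2C8 mRNA by qRT-PCR normalized to ACTB, GAPDH, POLR2A; bidirectional fit versus DMSO.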

Read-out in another experiment: CYP2E1 (gene 1571)
Nature of the experiment: LTEA_HepaRG_CYP2E1: Life Technologies and Expression Analysis (LTEA) Assay for CYP2E1 using HepaRG (AID 2283485). The method in brief:
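HepaRG cells, plated 48 h, then exposed 48 h in serum-free induction medium to eight half-log concentrations from 100 uM in 0.5% DMSO, duplicate. CYP2E1 mRNA by qRT-PCR, normalized to ACTB/GAPDH/POLR2A; bidirectional fit versus DMSO.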

Read-out in the next experiment: CYP4A11 (gene 1579)
The experiment in a line: LTEA_HepaRG_CYP4A11: Life Technologies and Expression Analysis (LTEA) Assay for CYP4A11 using HepaRG (AID 2283486). The method in brief:
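Readout is CYP4A11 mRNA induction or suppression (qRT-PCR, ACTB/GAPDH/POLR2A normalization) in human HepaRG cells after 48 h chemical treatment, concentrations to 100 uM in 0.5% DMSO, fitted bidirectionally against vehicle.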

Read-out in experiment [7]: DNA damage-inducible transcript 3 (DDIT3), DDIT3 (gene 1649)
The experiment in a line: LTEA_HepaRG_DDIT3: Life Technologies and Expression Analysis (LTEA) Assay for DNA damage-inducible transcript 3 (DDIT3) using HepaRG (AID 2283488). The method in brief:
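HepaRG cells, 48 h after plating, exposed 48 h in serum-free induction medium to 8 half-log concentrations up to 100 uM in 0.5% DMSO, in duplicate. DDIT3 mRNA measured by TaqMan qRT-PCR, normalized to ACTB, GAPDH and POLR2A. Fitted bidirectionally against DMSO.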

Read-out in experiment [8]: Pro-epidermal growth factor (Homo sapiens) (UniProt P01133)
Nature of the experiment: LTEA_HepaRG_EGF: Life Technologies and Expression Analysis (LTEA) Assay for Epidermal growth factor (EGF) using HepaRG (AID 2283489). The gist of the method: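 EGF expression changes in human HepaRG cells are scored by bidirectional fitting relative to 0.5% DMSO controls. Chemicals are tested at eight half-log concentrations up to 100 uM for 48 h in serum-free induction medium.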

Read-out in experiment [9]: Early growth response protein 1 (EGR1) transcription factor, EGR1 (gene 1958)
Nature of the experiment: LTEA_HepaRG_EGR1: Life Technologies and Expression Analysis (LTEA) Assay for Early growth response protein 1 (EGR1) transcription factor using HepaRG (AID 2283490). The method in brief: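 Differentiated HepaRG cells in serum-free induction medium exposed 48 hours, duplicate, to 8 half-log concentrations up to 100 uM in 0.5% DMSO. EGR1 mRNA measured by TaqMan qRT-PCR, normalized to ACTB, GAPDH, POLR2A; bidirectional fit versus DMSO.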

Read-out in experiment [10]: Ezrin (EZR), EZR (gene 7430)
The experiment in a line: LTEA_HepaRG_EZR: Life Technologies and Expression Analysis (LTEA) Assay for Ezrin (EZR) using HepaRG (AID 2283491). The gist of the method: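 Read-out is EZR transcript level by qRT-PCR, normalized to three housekeeping genes and fitted bidirectionally against the DMSO control. Human HepaRG cells received test chemicals for 48 h at eight half-log concentrations up to 100 uM in 0.5% DMSO.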

Read-out in experiment [11]: Cytochrome P450 3A7 (Homo sapiens) (UniProt P24462)
Nature of the experiment: LTEA_HepaRG_CYP3A7: Life Technologies and Expression Analysis (LTEA) Assay for CYP3A7 using HepaRG (AID 2283492). The method in brief:
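Cells were thawed, plated, cultured 48 h, then treated for a further 48 h with chemicals (eight-point half-log series from 100 uM, 0.5% DMSO). RNA was isolated and CYP3A7 expression quantified by qRT-PCR normalised to ACTB, GAPDH and POLR2A.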

Read-out in a further experiment: CYP3A5 (gene 1577)
Nature of the experiment: LTEA_HepaRG_CYP3A5: Life Technologies and Expression Analysis (LTEA) Assay for CYP3A5 using HepaRG (AID 2283493). The method in brief:
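HepaRG cells, plated 48 h then in serum-free induction medium, dosed in duplicate for 48 h with eight half-log concentrations up to 100 uM in 0.5% DMSO. Gene mRNA by Fluidigm TaqMan qRT-PCR, normalized to ACTB, GAPDH, POLR2A.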

Read-out in experiment [12]: Cytochrome P450 4A22 (Homo sapiens) (UniProt Q5TCH4)
The experiment in a line: LTEA_HepaRG_CYP4A22: Life Technologies and Expression Analysis (LTEA) Assay for Cytochrome P450 4A22 (CYP4A22) using HepaRG (AID 2283495). The method in brief: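 Cryopreserved HepaRG cells, plated and cultured 48 h, then switched to serum-free induction medium and treated 48 h (duplicates, up to 100 uM, half-log steps, 0.5% DMSO). Expression change of CYP4A22 was fitted bidirectionally against vehicle.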

Read-out in experiment [13]: Cytochrome P450 3A4 (Homo sapiens) (UniProt P08684)
Nature of the experiment: LTEA_HepaRG_CYP3A4: Life Technologies and Expression Analysis (LTEA) Assay for CYP3A4 using HepaRG (AID 2283487). The method in brief:
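HepaRG, 48 h exposure, 8-pt CRC from 100 uM (half-log), 0.5% DMSO, duplicates; serum-free induction medium. Readout: CYP3A4 mRNA, qRT-PCR, ACTB/GAPDH/POLR2A normalization. Bidirectional fit vs DMSO.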

Read-out in another experiment: CYP2C9 (gene 1559)
Nature of the experiment: LTEA_HepaRG_CYP2C9: Life Technologies and Expression Analysis (LTEA) Assay for CYP2C9 using HepaRG (AID 2283484). The method in brief: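 Differentiated human HepaRG cells in serum-free induction medium were exposed 48 h to chemicals in 8-point half-log series from 100 uM (0.5% DMSO), in duplicate. CYP2C9 mRNA was measured by qRT-PCR, normalized to ACTB/GAPDH/POLR2A, with bidirectional fitting versus DMSO.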

Cytochrome P450 3A7 (Homo sapiens), sequence (P24462 whole entry, looked up): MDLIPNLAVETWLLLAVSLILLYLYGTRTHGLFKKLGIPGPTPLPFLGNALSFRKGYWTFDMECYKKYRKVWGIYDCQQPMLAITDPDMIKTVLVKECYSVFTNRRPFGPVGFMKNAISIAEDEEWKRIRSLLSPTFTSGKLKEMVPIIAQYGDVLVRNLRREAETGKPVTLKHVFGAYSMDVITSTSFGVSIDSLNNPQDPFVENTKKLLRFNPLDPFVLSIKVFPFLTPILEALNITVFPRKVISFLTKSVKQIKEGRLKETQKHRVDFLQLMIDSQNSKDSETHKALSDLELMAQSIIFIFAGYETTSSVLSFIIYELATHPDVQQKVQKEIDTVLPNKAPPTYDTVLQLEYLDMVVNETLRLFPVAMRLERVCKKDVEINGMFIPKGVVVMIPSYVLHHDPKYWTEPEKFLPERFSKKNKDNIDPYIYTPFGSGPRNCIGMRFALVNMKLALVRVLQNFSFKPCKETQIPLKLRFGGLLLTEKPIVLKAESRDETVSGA
Cytochrome P450 2C19 (Homo sapiens), sequence (P33261 whole entry, looked up): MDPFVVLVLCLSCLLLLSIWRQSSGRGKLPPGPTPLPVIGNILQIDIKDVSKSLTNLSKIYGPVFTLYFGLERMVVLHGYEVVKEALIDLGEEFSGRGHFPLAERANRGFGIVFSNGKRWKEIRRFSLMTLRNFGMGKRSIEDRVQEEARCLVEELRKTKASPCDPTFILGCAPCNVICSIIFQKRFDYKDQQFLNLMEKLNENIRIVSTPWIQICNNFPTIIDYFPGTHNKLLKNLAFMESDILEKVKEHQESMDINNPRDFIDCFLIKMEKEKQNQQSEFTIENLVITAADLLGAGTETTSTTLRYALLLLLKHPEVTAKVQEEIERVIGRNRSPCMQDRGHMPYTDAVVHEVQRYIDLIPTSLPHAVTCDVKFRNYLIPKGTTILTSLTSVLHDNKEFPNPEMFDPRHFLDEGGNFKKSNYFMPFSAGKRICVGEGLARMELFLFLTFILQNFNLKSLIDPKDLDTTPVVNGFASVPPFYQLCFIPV
Caspase-3 (Homo sapiens), sequence (P42574 whole entry, looked up): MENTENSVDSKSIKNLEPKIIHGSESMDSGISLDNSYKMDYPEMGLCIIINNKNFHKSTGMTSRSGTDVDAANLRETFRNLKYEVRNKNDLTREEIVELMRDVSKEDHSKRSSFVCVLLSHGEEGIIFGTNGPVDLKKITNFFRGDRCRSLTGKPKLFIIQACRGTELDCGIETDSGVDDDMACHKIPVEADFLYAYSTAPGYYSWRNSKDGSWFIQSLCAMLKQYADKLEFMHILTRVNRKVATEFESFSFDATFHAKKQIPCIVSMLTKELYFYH
Cytochrome P450 3A4 (Homo sapiens), sequence (P08684 whole entry, looked up): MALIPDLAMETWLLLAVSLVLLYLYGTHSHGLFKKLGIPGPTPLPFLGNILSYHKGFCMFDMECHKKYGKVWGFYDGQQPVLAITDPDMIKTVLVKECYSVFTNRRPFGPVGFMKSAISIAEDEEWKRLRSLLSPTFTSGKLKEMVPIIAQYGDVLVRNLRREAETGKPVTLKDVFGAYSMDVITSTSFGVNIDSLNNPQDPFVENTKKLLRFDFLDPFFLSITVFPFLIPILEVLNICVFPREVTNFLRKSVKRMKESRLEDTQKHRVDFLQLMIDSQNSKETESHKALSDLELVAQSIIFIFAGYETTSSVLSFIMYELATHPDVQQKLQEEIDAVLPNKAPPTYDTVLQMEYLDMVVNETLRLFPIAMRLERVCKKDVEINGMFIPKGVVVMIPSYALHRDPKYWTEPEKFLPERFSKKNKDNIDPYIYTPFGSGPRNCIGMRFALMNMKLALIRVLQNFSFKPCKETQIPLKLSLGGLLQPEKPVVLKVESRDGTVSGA

A word on the AC50: it is the midpoint of the concentration-response curve, whichever way the signal moves. For the compound `CCCSP(=O)(OCC)SCCC`, the compound was classed as inactive (in [1]; with Caspase-3 (Homo sapiens); in [2]; in [3]; in [4]; in experiment [6]). Also, the call (with CYP4A11 (gene 1579); in experiment [7]; in [8]; in experiment [9]; in experiment [10]; in [11]) was inactive. Moreover, the call (in the experiment with CYP3A5 (gene 1577); in [12]) was inactive. Moreover, the figures for the AC50 (in [5]; with CYP2C8 (gene 1558); with CYP2E1 (gene 1571)) were 2.48 µM (active), 5.47 µM (active) and 25.8 µM (active), respectively.

`CCCOc1nn(C(=O)NS(=O)(=O)c2ccccc2C(=O)OC)c(=O)n1C`: the result (in experiment [1]; with Caspase-3 (Homo sapiens); in experiment [2]; in experiment [3]; in [4]; in experiment [5]) was inactive. Besides, the compound was called inactive (in [6]; in the experiment with CYP2C8 (gene 1558); in the experiment with CYP2E1 (gene 1571); in the experiment with CYP4A11 (gene 1579); in experiment [13]; in experiment [7]). In addition, the compound was classed as inactive (in experiment [8]; in [9]; in [10]; in [11]; in the experiment with CYP3A5 (gene 1577); in experiment [12]).

Take `COP(=O)(NC(C)=O)SC` (stereo not drawn): the outcome (in [1]; with Caspase-3 (Homo sapiens); in [2]; in experiment [4]; in experiment [5]; in [6]) was inactive. The outcome (in the experiment with CYP2C8 (gene 1558); in the experiment with CYP2C9 (gene 1559); in the experiment with CYP2E1 (gene 1571); with CYP4A11 (gene 1579); in [13]; in [7]) was inactive. For the same compound, the compound was called inactive (in experiment [8]; in [9]; in [10]; in experiment [11]; in the experiment with CYP3A5 (gene 1577); in [12]).
